{
  "source": "PubChem BioAssay (Tox21)",
  "note": "Records with an inconclusive call do not appear. Activity calls are given as the source filed them. Calls come from the whole dose curve; as a rule, active = well fitted activation curve with a large enough effect in the signal ratio in the repeat runs (not every such curve was filed as active); inconclusive = weak or mixed curves, or effect the other way; inactive = flat fitted curve, though single readings scatter; the % refers to the signal ratio.",
  "data": [
    {"assay": "qHTS assay to identify small molecule agonists of the endoplasmic reticulum stress response signaling pathway (AID 1159516)", "conditions": "ESRE-bla HeLa, ER stress beta-lactamase reporter, 5 h; series mostly up to 61 µM", "source_text": "National Center for Advancing Translational Sciences [NCATS]\nNIH Chemical Genomics Center [NCGC]\nU.S. Environmental Protection Agency [EPA]\nNational Institutes of Environmental Health Sciences [NIEHS]\nNational Toxicology Program [NTP]\nU.S. Food and Drug Administration [FDA]\nEndoplasmic Reticulum (ER) plays an important role in cellular signaling, protein folding/maturation, stress response, lipid biosynthesis, calcium storage and release etc. Under stress conditions, proteins in ER misfold or unfold, and leading to the expression of ER stress responsive genes. ER stress has been associated with a variety of pathophysiological conditions such as cancer, inflammation, neurodegenerative diseases, diabetes, ischemic heart disease etc. To identify the compounds that induce ER stress response, an ER stress reporter cell line, CellSensor ESRE-bla HeLa (Life Technologies, Carlsbad, CA) containing a beta-lactamase reporter gene under control of the Endoplasmic reticulum Stress Response Element (ESRE) was used to screen Tox21 10K compound library.\nTox21 Assay Protocol Summary:\nESRE-bla HeLa cells were dispensed at 1,500 cells/6 uL of assay medium per well into black wall/clear-bottom 1536-well plates using a Multidrop Combi (ThermoFisher Scientific, Waltham, MA) dispenser. After the assay plates were incubated at 37 C and 5% CO2 for an overnight, 23 nL of compounds dissolved in DMSO, positive controls or DMSO only was transferred to the assay plate by a Pintool station (Kalypsys, San Diego, CA). The assay plates were incubated at 37 C and 5% CO2 for 5 hr. One uL of LiveBLAzer B/G FRET substrate (Life Technologies) was added using a Flying Reagent Dispenser (Aurora Discovery, San Diego, CA) and the plates were incubated at room temperature for 2 hr. Fluorescence intensity (405 nm excitation, 460 nm and 530 nm emissions) was measured using an Envision plate reader (PerkinElmer, Shelton, CT).", "values": [
      {"compound": "CC(=O)NC1CCSC1=O", "note": "(stereo not given)", "outcome": "inactive"},
      {"compound": "C=CCCl", "outcome": "inactive"},
      {"compound": "N#Cc1ccc(Cl)cc1", "outcome": "inactive"},
      {"compound": "CCCCN=C=O", "outcome": "inactive"},
      {"compound": "COCC(C)N(C(=O)CCl)c1c(C)csc1C", "note": "(stereo not given)", "outcome": "inactive"},
      {"compound": "[CH3][Sn]([CH3])([Cl])[Cl]", "outcome": "inactive"},
      {"compound": "Nc1ccc([N+](=O)[O-])cc1[N+](=O)[O-]", "outcome": "inactive"},
      {"compound": "CC/C(=N\\OC/C=C/Cl)C1=C(O)CC(C2CCOCC2)CC1=O", "note": "(stereo not given)", "outcome": "inactive"},
      {"compound": "CCCCOC(=O)c1ccccc1C(=O)OCc1ccccc1", "outcome": "inactive"},
      {"compound": "Cc1ccccc1C(=O)Nc1cccc(OC(C)C)c1", "outcome": "inactive"},
      {"compound": "CCCCCCCCCCOC(=O)c1ccccc1C(=O)OCCCCCCCCCC", "outcome": "inactive"},
      {"compound": "O=C(O)CC(Cl)C(=O)O", "note": "(stereo not given)", "outcome": "inactive"},
      {"compound": "COP(=O)(OC)O/C(=C/Cl)c1cc(Cl)c(Cl)cc1Cl", "outcome": "inactive"},
      {"compound": "C=CCOC(C)=O", "outcome": "inactive"},
      {"compound": "CCOP(=S)(OCC)SCSCC", "outcome": "inactive"},
      {"compound": "Cl/C=C\\C[N+]12CN3CN(CN(C3)C1)C2", "outcome": "inactive"},
      {"compound": "ClCC(Br)CBr", "note": "(stereo not given)", "outcome": "inactive"},
      {"compound": "Nc1nc(=S)[nH][nH]1", "outcome": "inactive"},
      {"compound": "C#CCOC(C(=O)OCCN(C)C)(c1ccccc1)c1ccccc1", "outcome": "inactive"},
      {"compound": "O=C(CBr)c1ccccc1", "outcome": "inactive"},
      {"compound": "Cl/C=C\\Cl", "outcome": "inactive"},
      {"compound": "O=C(Nc1ccccc1)Nc1ccnc(Cl)c1", "outcome": "inactive"},
      {"compound": "CCCCCCCCOC(=O)c1ccc(C(=O)OCCCCCCCC)c(C(=O)OCCCCCCCC)c1", "outcome": "inactive"},
      {"compound": "CC(Cl)Cl", "outcome": "inactive"},
      {"compound": "BrCCCCBr", "outcome": "inactive"},
      {"compound": "CCN(C)N=O", "outcome": "inactive"},
      {"compound": "C=C(C#N)CCC#N", "outcome": "inactive"},
      {"compound": "O=C(CBr)OCc1ccccc1", "outcome": "inactive"},
      {"compound": "CCn1cc[n+](C)c1", "outcome": "inactive"},
      {"compound": "CC(C)(CCl)C(=O)Cl", "outcome": "inactive"},
      {"compound": "Cn1cc[n+](C)c1", "note": "(tested in a mixture with another compound)", "outcome": "inactive"},
      {"compound": "CCOC(=O)CBr", "outcome": "inactive"},
      {"compound": "C[C@@H]1CC[C@H]2[C@@H](C)C(=O)O[C@@H]3O[C@@]4(C)CC[C@@H]1[C@]32OO4", "outcome": "inactive"},
      {"compound": "Clc1cccc2ccccc12", "outcome": "inactive"},
      {"compound": "CCC(Br)(CC)C(=O)NC(N)=O", "outcome": "inactive"},
      {"compound": "C=CC(=O)OCC(C)C", "outcome": "inactive"},
      {"compound": "CC(C)N(C(=O)COc1nnc(C(F)(F)F)s1)c1ccc(F)cc1", "outcome": "inactive"},
      {"compound": "CCCN(CCCl)c1c([N+](=O)[O-])cc(C(F)(F)F)cc1[N+](=O)[O-]", "outcome": "inactive"},
      {"compound": "c1ccc(C2CC2)c(OCC2=NCCN2)c1", "outcome": "inactive"},
      {"compound": "ClCc1ccccc1", "outcome": "inactive"}
    ]}
  ]
}
